As usually defined, the inhibition is how much of the control response was suppressed.

Each structure is given as a SMILES string. The source made the active and inactive calls. Cut-off read from the data, not from the text of the source: active = inhibition above about 28%; inactive = the rest.

This test can be described thus: StAR promoter reporter inhibitors, counter-screen for LRH-1 inverse agonist project, cell-based, luminescence, high throughput (AID 651611). The conditions noted are these: StAR promoter luciferase reporter counterscreen, at 3.6 µM, active compounds read high. For orientation: The purpose of a counterscreen is to sort out artefacts and off-target activity.
Regarding `CC(=O)O[C@H]1C[C@@H]2OC3C=C(C)CCC3(C)[C@@]1(C)[C@@]21CO1` (stereo not given in full), the inhibition is 95.6% (active). Under `CC(=O)OC1CC(OC2C(O)CC(OC3C(O)CC(OC4CCC5(C)C(CCC6C5CCC5(C)C(C7=CC(=O)OC7)CCC65O)C4)OC3C)OC2C)OC(C)C1OC1OC(CO)C(O)C(O)C1O` (stereo not given) stands 94.6% (active). Take `COC1=C(C)C(=O)C2=C(C1=O)C(CO)N1C(C#N)C3CC4C(C1C2N1CCOC41)N3C` (stereo not given): the inhibition was 86.5% (active).

For `C[C@@H]1O[C@@H](O[C@@H]2C=C3CC[C@@H]4C(CC[C@]5(C)[C@@H](c6ccc(=O)oc6)CC[C@]45O)[C@@]3(C)CC2)[C@H](O)[C@H](O)[C@H]1O` (stereo not given in full), the inhibition is 97.1% (active). Under `COC1C(O)C(C)OC(OC2CCC3(C)C(CCC4C3C(O)CC3(C)C(C5=CC(=O)OC5)CCC43O)C2)C1O` (stereo not given) stands 97.3% (active).

These data come from PubChem BioAssay.
